# Source: PubChem BioAssay
# Rows were chosen to be rich in hits. Some 2.1% of all compounds tested hit in one or more screens of this group.
# IEC-6 tox-1: IEC-6 cytotoxicity, counter-screen for KLF5 inhibitors. luminescence viability. inhibition, % at 5 µM. hit rate 0.78% among 290,000. AID 1825;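 note: 0% = plate median of test compound wells and 100% = cytotoxic reference compound wells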
# Ba/F3 V617F tox: lowers viability of Ba/F3 cells expressing EpoR and JAK2V617F. AID 1446. inhibition, % at 5.6 µM. hit rate 1.1% among 220,000. ATP luminescence;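 active = inhibition above the campaign mean plus 3 SD over all tested compounds, cut at about 24% in these data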;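 note: cytokine-independent growth of Ba/F3 cells driven by EpoR plus mutant JAK2; 0% = DMSO-treated cells and 100% = JAK inhibitor I control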
# KLF5 inh: suppresses KLF5 promoter-driven expression. inhibition, % at 5 µM. AID 1700. hit rate 0.23% among 290,000. DLD-1 KLF5 promoter-luciferase reporter, luminescence;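 active = inhibition above a per-plate limit of that plate's mean compound inhibition plus 3 SD, cut at about 60% in these data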;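 note: 0% = DMSO wells and 100% = LY294002 at 200 µM; higher means less KLF5 promoter-driven luciferase light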
# aSyn UTR inh: 5' untranslated region of α-synuclein, MLPCN primary screen | alpha-synuclein 5'UTR reporter, inhibitor activity | inhibition, % (tested at 7.5 µM) | hit rate 0.82% among 300,000; in the data active = inhibition above about 60%;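 note: H4 neuroglioblastoma cells stably carrying SNCA 5'UTR luciferase fusion; 0% = DMSO wells and 100% = positive control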
# BaF3 parental: counter-screen for JAK2V617F inhibitors: parental Ba/F3 viability inhibitors; CellTiter-Glo ATP luminescence; AID 1486; hit rate 1.1% among 220,000; inhibition, % at 5.6 µM;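 active = inhibition above a per-campaign cutoff, the mean inhibition of all tested compounds plus 3 SD, cut at about 27% in these data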;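 note: 0% = DMSO wells and 100% = JAK Inhibitor I control wells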
# APP 5UTR inh: APP translation inhibition | SH-SY5Y APP 5'UTR-luciferase reporter, luminescence | inhibition, % at 2 µM | hit rate 0.82% among 190,000 | AID 1285;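 active = inhibition above a set limit, derived from the sample mean plus 3 SD, cut at about 45% in these data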
# BaF3 parental 2: counter-screen for JAK2V617F inhibitors: parental Ba/F3 viability inhibitors; shares compounds with Ba/F3 V617F tox; AID 1520; CellTiter-Glo luminescence; cells kept alive by added IL-3; inhibition, % at 5.6 µM; hit rate 31% among 580;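 active = cell growth inhibition above the hit limit set in the earlier mutant JAK2 cell screen, cut at about 27% in these data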;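 note: plate controls were DMSO-treated cells for no effect and JAK Inhibitor I control wells for full effect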
# JAK2V617F confrm: Ba/F3 EpoR-JAK2V617F viability loss, confirmation; hit rate 66% among 580; shares compounds with Ba/F3 V617F tox; inhibition, % at 5.6 µM; CellTiter-Glo luminescence; AID 1521;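 active = mean inhibition above the hit cutoff derived in the earlier primary screen, cut at about 25% in these data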;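 note: 0% = DMSO-treated cells and 100% = JAK inhibitor I control wells; higher means lower luminescence from reduced cell ATP and viability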
# KLF5 inh confirm: KLF5 inhibition, confirmation assay. shares compounds with KLF5 inh. DLD-1 KLF5 promoter firefly luciferase reporter, luminescence. inhibition, % at 4 µM. hit rate 79% among 610;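 active = inhibition above a set limit taken from the earlier primary screen, cut at about 63% in these data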;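 note: 0% = DMSO wells and 100% = LY294002 at 200 µM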
# IEC-6 tox-2: rat IEC-6 cytotoxicity, KLF5 inhibitor counter-screen. shares compounds with KLF5 inh. IEC-6 rat intestinal cells, viability luminescence. inhibition, % at 4 µM. hit rate 56% among 610; in the data active = inhibition above about 23%;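 note: cells exposed to compounds for 48 hours before viability read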
# IEC-6 tox confirm: confirmation of cytotoxic compounds in rat IEC-6 intestinal epithelial cells. IEC-6 rat intestinal epithelial viability, luminescence. hit rate 63% among 1,900. shares compounds with IEC-6 tox-1. inhibition, % at 5 µM;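 note: 0% = vehicle and 100% = reference cytotoxic drug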
# Numbers without * were called inactive; i = inactive; ? = inconclusive; . = no result given. Cut-off read from the data, not from the text of the source, unless noted: active = inhibition above about 22%; inactive = the rest.
SMILES,IEC-6 tox-1,Ba/F3 V617F tox,KLF5 inh,aSyn UTR inh,BaF3 parental,APP 5UTR inh,KLF5 inh confirm,IEC-6 tox-2,others
COc1cc(OC)cc(C(=O)NCC2CCCN(C(=O)c3csc(C)n3)C2)c1 (configuration not stated),-5.1,.,-26.3,-16.0,.,.,.,.,
Cc1cc(C(=O)N2CC=C(c3ccccc3)CC2)c2ccccc2n1,.,.,.,43.3,.,.,.,.,
Cc1ccc(COC(=O)c2cc([N+](=O)[O-])ccc2N2CCOCC2)cc1,87.0*,.,82.5*,67.9*,.,.,84.1*,74.2*,IEC-6 tox confirm=60.9*
Oc1ccc(C(=S)N2CCN(c3cccc(Cl)c3)CC2)cc1,5.5,4.1,-11.8,13.7,3.9,0.7,.,.,
N=c1c2c(-c3ccccc3)c(-c3ccccc3)n(Cc3ccccc3)c2ncn1CCO,1.7,26.6*,75.7*,?,4.1,77.8*,56.8,22.1*,BaF3 parental 2=0.6;JAK2V617F confrm=22.7
O=C1CCCN1c1ccc(S(=O)(=O)Nc2ccc3c(c2)OCCO3)cc1,78.6*,82.2*,77.7*,-0.8,72.7*,38.9,70.3*,40.9*,IEC-6 tox confirm=49.9*
COc1ccc(N=Nc2n(C)c3ccccc3[n+]2C)cc1,18.5,25.9*,36.7,103.3*,21.9,.,.,.,BaF3 parental 2=34.7*;JAK2V617F confrm=21.7
CCCCC(=O)NC(c1ccc(Cl)cc1)c1ccc2cccnc2c1O (configuration not stated),57.3*,.,83.9*,55.9,.,.,88.5*,65.6*,IEC-6 tox confirm=68.5*
COc1ccc(NC(=O)NNC(=O)C(C)Oc2ccc3ccccc3c2)cc1OC (configuration not stated),-14.8,.,-12.9,9.9,.,.,.,.,
CCNC(=S)NNC(=O)c1cc(-c2ccc(OCC)cc2)nc2ccccc12,14.1,24.4*,81.1*,55.5,31.2*,-126.8,79.0*,0.3,
COc1ccc(NC(=O)CCc2nnc3ccc(N4CCN(c5cccc(OC)c5)CC4)nn23)cc1,-1.2,.,-18.0,-3.2,.,.,.,.,
Cn1cnc([N+](=O)[O-])c1S(=O)(=O)c1ccc(Cl)cc1,11.0,26.3*,-1.5,18.4,-1.6,10.8,.,.,BaF3 parental 2=0.9;JAK2V617F confrm=68.8*
CCC(C)NC(=O)c1cn(CC)c2ccc(S(=O)(=O)N3CCCCCC3)cc2c1=O (configuration not stated),14.0,.,1.2,15.7,.,.,.,.,
O=C(NCCc1ccc(F)cc1)Nc1ccccc1Cl,6.1,.,-58.4,.,.,.,.,.,
Cc1cccc(CN(C(=S)Nc2c(C)cccc2C)c2cccnc2)c1,4.9,102.5*,1.5,-32.2,-1.1,-18.6,.,.,BaF3 parental 2=-5.2;JAK2V617F confrm=13.2
COc1ccc(-c2cc3nc(C)n(N)c(=O)c3s2)cc1,17.7,40.6*,96.0*,115.5*,26.5,.,108.7*,36.0*,BaF3 parental 2=56.1*;JAK2V617F confrm=39.8*
Cc1ccc(C(=O)N/C(=C/c2cccnc2)C(=O)N2CCCCCC2)cc1,-0.9,.,-13.8,2.4,.,.,.,.,
CCCc1nc([N+](=O)[O-])c(S(=O)(=O)c2ccccc2)n1CC(C)C,13.2,29.3*,-15.8,-18.2,4.3,10.2,.,.,BaF3 parental 2=-3.6;JAK2V617F confrm=32.7*
CC1=C(C(=O)Nc2cc(C(=O)N3CCC(C)CC3)ccc2C)SCCO1,-6.6,.,12.3,4.5,.,.,.,.,
COc1cc2c(c(OC)c1OC)C(=O)CC2,1.8,-1.4,-27.9,6.8,-1.9,.,.,.,
c1ccc2[nH]c(-c3cscn3)nc2c1,-3.3,-0.1,-81.2,-99.0,2.0,-21.4,.,.,
CN1/C(=C\C(=O)COC(=O)CNC(=O)c2ccccc2F)C(C)(C)c2ccccc21,7.9,15.2,-15.2,11.5,8.4,.,.,.,
Clc1ccccc1OCc1nnc(-c2ccccc2Br)o1,0.7,1.9,-119.5,-172.6,5.8,-95.3,.,.,
CNC(=O)c1nnsc1S(=O)c1ccc(Cl)cc1 (configuration not stated),3.9,43.6*,8.0,-48.9,3.0,86.5*,.,.,BaF3 parental 2=8.0;JAK2V617F confrm=70.1*
O=C1c2cccc3cc([N+](=O)[O-])cc(c23)C(=O)N1CCN1CCCC1,99.8*,99.0*,61.2,97.8*,104.0*,.,45.1,97.7*,
SMILES,IEC-6 tox-1,Ba/F3 V617F tox,KLF5 inh,aSyn UTR inh,BaF3 parental,APP 5UTR inh,KLF5 inh confirm,IEC-6 tox-2,others
COc1cccc(F)c1C(C[N+](=O)[O-])c1c(N)n(C)c(=O)n(C)c1=O (configuration not stated),9.4,62.5*,6.8,-18.5,5.5,.,.,.,BaF3 parental 2=2.5;JAK2V617F confrm=92.0*
CCn1c(SCc2c(F)cccc2Cl)nnc1-c1ccco1,4.2,27.2*,8.5,-22.6,-0.8,-1.8,.,.,BaF3 parental 2=-2.0;JAK2V617F confrm=3.6
COc1cc2c(cc1OC)C(C)N(C(=O)Nc1cc(C)cc(C)c1)CC2 (configuration not stated),75.8*,.,63.1*,-37.8,.,.,80.2*,54.7*,IEC-6 tox confirm=55.4*
Cc1cc(C)c(NC(=O)CNC(=O)COC(=O)/C=C/c2cccs2)c(C)c1,.,.,.,4.2,.,.,.,.,
O=C1N(c2ccccc2)C[C@@H]2C[C@@H](c3cc4ccccc4o3)N3CCC[C@@]123,38.3*,101.1*,53.9,i,1.6,94.8*,.,.,BaF3 parental 2=106.5*;JAK2V617F confrm=98.8*;IEC-6 tox confirm=97.5*
COc1cccc(CN2CCNC(=O)C2CC(=O)NCCCN2CCCC2=O)c1 (configuration not stated),-0.1,.,-33.8,3.2,.,.,.,.,
COc1ccc(CS(=O)(=O)/C(Cl)=C(/Cl)C(=O)Nc2ccc(OC)nc2)cc1,87.7*,31.8*,44.7,-24.0,4.9,84.0*,.,.,BaF3 parental 2=99.3*;JAK2V617F confrm=99.1*;IEC-6 tox confirm=29.2*
BrC(=C\c1ccccc1)/C=N/n1cnnc1,74.9*,65.3*,20.4,-36.1,-11.3,78.8*,.,.,BaF3 parental 2=55.0*;JAK2V617F confrm=96.5*;IEC-6 tox confirm=25.6*
Cc1ccc(O)c(C(=O)c2cnc3c(c2)c(C)nn3C)c1,0.1,.,-3.9,3.4,.,.,.,.,
Cc1cc(NC(=O)c2cc(-c3ccccn3)nc3c(Cl)cccc23)no1,5.2,.,0.3,16.3,.,.,.,.,
Cc1ccc(C(=O)N2CCN(S(=O)(=O)c3ccc(Br)cc3)CC2)o1,-4.8,.,3.0,-13.0,.,.,.,.,
O=C(NC1CCCc2ccccc21)c1n[nH]c(=O)c2ccccc12 (configuration not stated),22.8*,23.8*,1.8,87.5*,-6.6,15.2,.,.,BaF3 parental 2=8.9;JAK2V617F confrm=42.2*;IEC-6 tox confirm=34.2*
CCc1cc(=O)oc2cc(OCc3ccc(C(=O)O)o3)ccc12,-1.2,.,-38.0,-4.2,.,.,.,.,
CC1CCc2sc(C(=O)NNC(=S)NC3CC3)cc2C1 (configuration not stated),4.8,.,-86.2,-54.3,.,.,.,.,
C/C(=N\NC(=O)c1cccc2ccccc12)c1ccccn1,15.8,.,50.0,59.7,.,.,.,.,
COc1ccc(Cl)c(Cn2c(NCc3ccco3)nc3c2c(=O)n(C)c(=O)n3C)c1,-6.9,37.4*,-7.0,.,17.1,-4.3,.,.,BaF3 parental 2=82.8*;JAK2V617F confrm=61.8*
CCc1nnc(N/N=C/c2ccccc2Cl)n1N,100.3*,25.0*,39.0,-10.4,23.7,6.0,.,.,BaF3 parental 2=-3.5;JAK2V617F confrm=-2.2;IEC-6 tox confirm=-6.1
OC(c1cc(-c2ccc(Cl)cc2)nc2ccccc12)C1CCCCN1 (configuration not stated),34.0*,65.1*,-12.0,96.4*,1.8,.,.,.,BaF3 parental 2=4.7;JAK2V617F confrm=20.4
